# PubChem BioAssay
# Calls of active or inactive are those of the source. Unless noted, the rule behind the calls is not given here.
# What was measured:
# [1] = HepG2 liver cancer cell viability effects, profiling panel, resazurin fluorescence, 24 h, PK04 Diversity Set (AID 1172); conditions: higher = more signal
# [2] = basal S. cerevisiae growth modulation, no modifier, primary screen, OD600, strain BY4716, 24 h, basal condition (AID 1173); conditions: OD600, 24 h, higher = more signal, called active from +8 up or from −8 down
# [3] = MM1S myeloma cell viability, profiling panel, resazurin fluorescence, basal, 24 h, PK04 Diversity Set (AID 1174); conditions: higher = more signal, called active from +8 up or from −8 down;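 note: MM1S multiple myeloma cell line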
# [4] = target: Dihydroorotate dehydrogenase (quinone), mitochondrial (Plasmodium falciparum (isolate 3D7)) (UniProt Q08210); test: PfDHODH enzyme inhibitors, primary screen, biochemical, C-terminal His tag, absorbance 600 nm (AID 1175); conditions: DCIP absorbance 600 nm, higher = more signal, called active from +8 up or from −8 down;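 note: recombinant parasite enzyme with a five histidine tag at its C terminus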
# [5] = P. aeruginosa biofilm formation inhibitors, primary screen, strain PAO1, LB-PBS medium, absorbance 600 nm (AID 1176); conditions: P. aeruginosa PAO1 growth/biofilm, A600, 12 h; higher = more signal
# [6] = S. cerevisiae RM11-1a growth modifiers, primary screen, strain RM11-1a, OD600, basal, 24 h (AID 1177); conditions: OD600, 24 h, higher = more signal, called active from +8 up or from −8 down;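 note: cultures grown under basal conditions with no added stressor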
# [7] = E. coli acrAB mutant growth effects, primary screen, E. coli filamentation inducers, strain DRC39, OD650, 24 h (AID 1178); conditions: higher = more signal, called active from +8 up or from −8 down;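 note: growth measured as culture turbidity by optical density at 650 nm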
# [8] = E. coli acrAB mutant growth effects, primary screen, E. coli filamentation inducers, strain DRC39, OD650, 48 h (AID 1179);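 note: screen aims at cell division blockers that make cells filament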; conditions: E. coli DRC39 delta-acrAB growth, higher = more signal, called active from +8 up or from −8 down
# [9] = RPMI8226 myeloma cell viability, profiling panel, resazurin fluorescence, basal, 24 h, PK04 Diversity Set (AID 1180); conditions: higher = more signal;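 note: RPMI8826 multiple myeloma cell line at 5000 cells per well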
# [10] = target: E3 ubiquitin-protein ligase XIAP (Homo sapiens) (UniProt P98170); test: XIAP binders, primary screen, biophysical, small-molecule microarray, fluorescence 635 nm (AID 1181); conditions: small-molecule microarray binding, higher = more signal;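 note: score merges 667 nm emission and signal to noise over triplicate slides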
# [11] = tested on: XIP peptide (Xip251-270) binding; test: small-molecule binders of XIP peptide, primary screen, biochemical, small-molecule microarray, fluorescence 635/667 nm, 0.1 µg/mL protein (AID 1182); conditions: fluorescent protein binding, 635 nm, higher = more signal, called active from +8 up or from −8 down
# XIP peptide (Xip251-270) = test: small-molecule binders of XIP peptide, primary screen, biochemical, small-molecule microarray, fluorescence 635/667 nm, 0.5 µg/mL protein (AID 1183); conditions: small-molecule microarray binding, fluorescence 635 nm; higher = more signal
# [12] = Plasmodium falciparum growth inhibition, primary screen, strain 3D7, DAPI fluorescence, 100 nL (AID 1184);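 note: parasites grown inside human red blood cells in medium with human serum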; conditions: P. falciparum 3D7 growth, 3 d, higher = more signal
# [13] = target: Homeobox protein Hox-A13 (Mus musculus) (UniProt Q62424); test: inhibitors of HoxA13-DNA binding, primary screen, biochemical, fluorescence polarization, labeled oligonucleotide (AID 1185); conditions: 15 min, higher = more signal, called active from +8 up or from −8 down
# [14] = inhibitors of hydroxyurea-induced Chk1 phosphorylation, primary screen, imaging, HeLa, phospho-Chk1 antibody, percent positive cells (AID 1186); conditions: hydroxyurea-induced phospho-Chk1 immunofluorescence imaging, higher = more signal
# [15] = inhibitors of hydroxyurea-induced Chk1 phosphorylation, primary screen, imaging, HeLa, phospho-Chk1 nuclear intensity (AID 1187); conditions: hydroxyurea-induced phospho-Chk1 immunofluorescence imaging, higher = more signal
# Chain of Homeobox protein Hox-A13 (Mus musculus) (Q62424 whole entry, looked up): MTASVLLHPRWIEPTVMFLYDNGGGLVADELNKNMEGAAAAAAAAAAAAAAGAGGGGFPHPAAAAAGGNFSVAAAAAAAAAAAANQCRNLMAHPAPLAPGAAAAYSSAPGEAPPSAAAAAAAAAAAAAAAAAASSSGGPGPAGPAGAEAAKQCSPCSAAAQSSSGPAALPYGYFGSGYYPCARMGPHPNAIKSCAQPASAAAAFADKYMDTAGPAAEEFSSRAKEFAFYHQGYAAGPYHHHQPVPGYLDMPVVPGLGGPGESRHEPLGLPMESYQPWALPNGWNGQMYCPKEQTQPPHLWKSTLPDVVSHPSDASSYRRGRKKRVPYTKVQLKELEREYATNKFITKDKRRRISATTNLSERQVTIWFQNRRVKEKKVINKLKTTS
# Chain of Dihydroorotate dehydrogenase (quinone), mitochondrial (Plasmodium falciparum (isolate 3D7)) (Q08210 whole entry, looked up): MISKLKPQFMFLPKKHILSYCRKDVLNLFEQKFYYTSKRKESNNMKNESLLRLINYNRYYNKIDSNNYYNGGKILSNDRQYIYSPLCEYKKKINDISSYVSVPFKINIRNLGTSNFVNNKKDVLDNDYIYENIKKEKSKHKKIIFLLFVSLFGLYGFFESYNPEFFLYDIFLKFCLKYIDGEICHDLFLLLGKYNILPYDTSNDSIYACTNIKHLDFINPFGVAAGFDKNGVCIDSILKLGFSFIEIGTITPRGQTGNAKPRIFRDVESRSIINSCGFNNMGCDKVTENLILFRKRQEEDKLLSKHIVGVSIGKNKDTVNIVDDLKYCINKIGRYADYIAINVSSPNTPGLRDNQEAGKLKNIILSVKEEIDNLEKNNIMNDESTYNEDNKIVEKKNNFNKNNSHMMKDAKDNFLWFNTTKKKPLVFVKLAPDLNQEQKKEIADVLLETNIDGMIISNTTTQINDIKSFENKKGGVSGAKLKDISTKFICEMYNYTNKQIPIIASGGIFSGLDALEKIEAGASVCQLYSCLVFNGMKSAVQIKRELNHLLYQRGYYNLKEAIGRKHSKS
# Chain of E3 ubiquitin-protein ligase XIAP (Homo sapiens) (P98170 whole entry, looked up): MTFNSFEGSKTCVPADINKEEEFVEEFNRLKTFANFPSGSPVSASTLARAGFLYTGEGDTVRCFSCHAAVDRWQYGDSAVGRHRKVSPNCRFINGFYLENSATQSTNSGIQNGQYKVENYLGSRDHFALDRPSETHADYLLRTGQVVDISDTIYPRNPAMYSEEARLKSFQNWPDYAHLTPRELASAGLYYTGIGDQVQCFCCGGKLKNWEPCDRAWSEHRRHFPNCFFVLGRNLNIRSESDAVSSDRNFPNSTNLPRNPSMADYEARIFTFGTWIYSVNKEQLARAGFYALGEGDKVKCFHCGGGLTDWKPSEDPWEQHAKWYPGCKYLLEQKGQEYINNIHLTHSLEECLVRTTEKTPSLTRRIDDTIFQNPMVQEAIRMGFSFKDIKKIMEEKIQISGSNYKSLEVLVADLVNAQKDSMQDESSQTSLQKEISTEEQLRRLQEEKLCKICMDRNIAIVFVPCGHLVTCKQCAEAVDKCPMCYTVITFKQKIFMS
Structure (SMILES),z-score [1],z-score [2],z-score [3],composite z-score [4],z-score [5],z-score [6],z-score [7],z-score [8],z-score [9],composite z-score [10],composite z-score [11],composite z-score (XIP peptide (Xip251-270)),z-score [12],z-score [13],z-score [14],z-score [15]
CC1(C)OCC(C(O)C2=CCCCC2=O)CO1 (stereo unspecified),-0.786,-0.124 (inactive),0.665 (inactive),0.523 (inactive),1.49 (inactive),0.205 (inactive),-0.85 (inactive),-2.63 (inactive),0.297,-0.294,0.563 (inactive),0.446,-0.831,-2.61 (inactive),–,–
CC(CCN1CCCCc2nc(C)c(C)cc21)=NOC(C)CN1CCCc2nc(C)c(C)cc21 (stereo unspecified),-0.0636,-0.0975 (inactive),-0.542 (inactive),0.333 (inactive),1.03 (inactive),0.325 (inactive),0.529 (inactive),-0.936 (inactive),-0.0794,1.56,0.829 (inactive),0.731,0.507,-10.5 (active),–,–
CC(C)[C@@H](OCc1ccccc1)[C@H](C)C=NOC[C@@H](C)[C@H](OCc1ccccc1)C(C)C,-0.914,0.425 (inactive),-0.908 (inactive),-0.213 (inactive),-0.324 (inactive),-0.089 (inactive),0.705 (inactive),1.09 (inactive),-1.11,-0.345,0.468 (inactive),-0.185,0.128,0.24 (inactive),–,–
CC(CCC(=O)OC[C@H]1O[C@H](C#Cc2ccccc2)C=C[C@@H]1Oc1ccc(C)cc1)=NOC[C@@H](O)COCc1ccco1,-0.501,0.384 (inactive),-1.39 (inactive),-1.24 (inactive),0.277 (inactive),-0.0703 (inactive),0.564 (inactive),0.895 (inactive),0.131,-0.0454,-0.729 (inactive),-0.205,0.177,-3.65 (inactive),–,–
COc1ccc(-c2ccc3c(n2)CCCN3CC(O)CN2CCCc3nc(C)c(C)cc32)cc1 (stereo unspecified),-0.671,-1.75 (inactive),-0.559 (inactive),1.18 (inactive),0.274 (inactive),-0.256 (inactive),0.975 (inactive),0.65 (inactive),-0.836,1.15,2.32 (inactive),0.79,0.618,-9.12 (active),–,–
CC(CCC(=O)OC[C@H]1O[C@H](C#Cc2ccccc2)C=C[C@@H]1Oc1ccc(C)cc1)=NOC[C@@H](O)[C@H]1O[C@@H]2OC(C)(C)O[C@@H]2[C@H]1O,-0.279,0.197 (inactive),0.134 (inactive),-2.15 (inactive),-0.324 (inactive),0.71 (inactive),0.844 (inactive),1.1 (inactive),0.0234,-0.325,0.0901 (inactive),-0.823,-0.521,-2.3 (inactive),–,–
CCOC(=O)[C@H](Cc1ccccc1)NC(=O)CCC1CC(OC(=O)NCCc2ccc(F)cc2)CC2(CCCC(COC(=O)NCC(c3ccccc3)c3ccccc3)O2)O1 (stereo partly specified),0.506,0.167 (inactive),-0.874 (inactive),-0.219 (inactive),0.0494 (inactive),0.509 (inactive),0.565 (inactive),-0.563 (inactive),0.489,-0.161,-0.295 (inactive),0.651,-1.39,-4.95 (inactive),–,–
C=C(CCCC)C(=O)CC[C@@H](OC(C)=O)c1cccc(OCCO)c1,-0.749,-17.8 (active),-1.01 (inactive),-3.64 (inactive),0.367 (inactive),-19.2 (active),-0.55 (inactive),-0.528 (inactive),-1.07,0.136,-0.0399 (inactive),0.0194,-1.47,-3.72 (inactive),0.163 (inactive),0.0394 (inactive)
CCOC(=O)CCN1C(=O)[C@H]2[C@H]3[C@H](O)C=CC(=O)[C@@H]3CC[C@H]2C1=O,-0.0089,0.454 (inactive),0.606 (inactive),0.231 (inactive),0.0942 (inactive),0.713 (inactive),0.446 (inactive),-0.689 (inactive),0.353,0.0356,0.58 (inactive),0.0156,-0.0439,-0.525 (inactive),–,–
C=CC[C@@H]1C=C[C@H](ON=C[C@@H](OC)[C@H](C)C=CCC(=O)OC)[C@@H](CO)O1,-0.266,-0.54 (inactive),-0.709 (inactive),0.217 (inactive),-0.537 (inactive),1.17 (inactive),0.456 (inactive),0.732 (inactive),-0.707,0.32,-0.0604 (inactive),0.168,0.167,-0.413 (inactive),–,–
O=C1CCCC=C1C(O)CCOCc1ccccc1 (stereo unspecified),0.123,-1.76 (inactive),-0.43 (inactive),-0.0462 (inactive),0.602 (inactive),-0.735 (inactive),-0.88 (inactive),-1.74 (inactive),0.104,-0.0525,-0.294 (inactive),0.0941,-0.929,-0.861 (inactive),–,–
